Source: article PMC5540273 (PLoS ONE, 2017)
Values joined by “and” are separate entries in the source; they are usually repeats but may differ in a detail not shown here. Identical values can stand only once. Like-named read-outs stand apart in the source and are kept apart here.

How the values were obtained:
[1] = system: PIM1; conditions: n = 1
[2] = system: PIM2; conditions: concentration: 1 μM, replicates: in singlicate; n = 1
[3] = system: PIM3; conditions: n = 1
[4] = system: PIP5K1A; conditions: concentration: 1 μM, replicates: in singlicate; n = 1
[5] = system: PIP5K1C; conditions: n = 1
[6] = system: PIP5K2B; conditions: n = 1
[7] = system: T1, PIP5K2C; conditions: n = 1
T1 construct: gene PIP4K2C

[8] = system: T2, PKAC-alpha; conditions: n = 1
T2 construct: gene PRKACA

[9] = system: T3, PKAC-beta; conditions: n = 1
T3 construct: gene PRKACB

[10] = system: PKMYT1; conditions: n = 1
[11] = concentration: 1 μM, replicates: in singlicate
[12] = concentration: 1 μM,replicates: in singlicate, 1 µM
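Further: KINOMEscan kinase panel screen.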

Row | SMILES | %Inh [1, 11] [%] | %Inh [2] [%] | %Inh [3, 11] [%] | %Inh [4] [%] | %Inh [5, 11] [%] | %Inh [6, 11] [%] | %Inh [7, 11] [%] | %Inh [8, 11] [%] | %Inh [9, 11] [%] | %Inh [10, 11] [%] | %Inh [1, 12] | %Inh [3, 12] | %Inh [5, 12] | %Inh [6, 12] | %Inh [7, 12] | %Inh [8, 12] | %Inh [9, 12] | %Inh [10, 12]
1 | NC(=O)c1nnc2ccccc2c1N | 1 | 0 | 0 | 0 | 38 | 0 | 13 | 13 | 16 | 15 |  |  |  |  |  |  |  | 
2 | O=c1cc(N2CCOCC2)nc2n(Cc3cccc(Cl)c3Cl)ccn12 [GSK2286295] | 4 | 0 | 5 | 0 | 16 | 2 | 0 | 16 | 5 | 2 |  |  |  |  |  |  |  | 
3 | Cc1ccc(-c2cc(-c3c[nH]nc3-c3ccccn3)ccn2)cc1 [GW684088] | 20 | 0 | 2 | 50 | 71 | 8 | 67 | 30 | 0 | 0 |  |  |  |  |  |  |  | 
4 | Cc1c(O)cccc1Nc1ccnc2ccc(C(F)(F)F)cc12.Cl [GW466413] | 8 | 0 | 0 | 32 | 11 | 0 | 30 | 0 | 3 | 39 |  |  |  |  |  |  |  | 
5 | O=C(O)COc1ncnc2cc(-c3ccc4[nH]ncc4c3)sc12 | 0 | 0 | 7 | 0 | 0 | 17 | 0 | 0 | 4 | 0 |  |  |  |  |  |  |  | 
6 | Cc1nnc(-c2ccc3occ(-c4ccc(S(C)=O)cc4)c3c2)[nH]1 (stereo not drawn) | 32 | 58 | 35 | 0 | 63 | 35 | 61 | 9 | 0 | 21 |  |  |  |  |  |  |  | 
7 | Cc1ccc(C(=O)Nc2ccc(Nc3ccnc4cc(-c5ccccn5)ccc34)cc2O)cc1.Cl [GW440146] | 16 | 0 | 12 | 35 | 0 | 11 | 31 | 0 | 8 | 0 |  |  |  |  |  |  |  | 
8 | COC(=O)c1c(-c2ccccc2)c2cc(OC)ccc2c(=O)n1Cc1ccccc1 | 18 | 2 | 20 | 16 | 14 | 38 | 0 | 21 | 0 | 2 |  |  |  |  |  |  |  | 
9 | COc1cc2ncn(-c3cc(OCC4CCCO4)c(C(N)=O)s3)c2cc1OC (stereo not drawn) [GSK204607] | 17 | 0 | 0 | 6 | 84 | 9 | 33 | 0 | 0 | 0 |  |  |  |  |  |  |  | 
10 | CS(=O)(=O)c1ccc(-c2nc3n(c2-c2ccncc2)CCC3)cc1 [SKF-105942] | 0 | 0 | 0 | 4 | 13 | 21 | 7 | 0 | 0 | 0 |  |  |  |  |  |  |  | 
11 | Cn1ccc2ncnc(Oc3cccc(C(=O)Nc4ccccc4)c3)c21 | 1 | 0 | 14 | 0 | 0 | 17 | 8 | 8 | 0 | 16 |  |  |  |  |  |  |  | 
12 | O=C(Nc1ccc2c(c1)OCO2)NC1CCN(c2ccnc(Nc3ccc(F)cc3)n2)C1 (stereo not drawn) [GSK1379724] | 0 | 0 | 0 | 34 | 32 | 13 | 23 | 0 | 0 | 15 |  |  |  |  |  |  |  | 
13 | Cc1cccc(-c2nc(Nc3ccc4[nH]ncc4c3)c3ccccc3n2)n1 [GW857175] | 5 | 38 | 0 | 0 | 0 | 42 | 0 | 34 | 0 | 19 |  |  |  |  |  |  |  | 
14 | COc1cccc(-c2cc(-c3c[nH]nc3-c3ccccn3)ccn2)c1 [GW680338] | 0 | 0 | 0 | 19 | 69 | 21 | 55 | 0 | 0 | 0 |  |  |  |  |  |  |  | 
15 | CSc1nn2c(=O)cc(N3CCOCC3)nc2n1Cc1cccc(C(F)(F)F)c1C [GSK2363608] |  | 0 |  | 0 |  |  |  |  |  |  | 0% and 34% | 0% and 27% | 30% and 0% | 1% and 4% | 6% and 8% | 50% and 0% | 64% and 0% | 13% and 19%
16 | COc1cc2nccc(Nc3ccc(NC(=O)c4ccc(C)cc4)c(O)c3)c2cc1OC.Cl [GW440132] | 0 | 0 | 0 | 0 | 50 | 0 | 4 | 12 | 0 | 4 |  |  |  |  |  |  |  | 
17 | CN1C(=O)C(Nc2ccc(Cl)c(C(=O)O)c2)=C(c2ccc(Cl)cc2)C1=O [SB-404290] | 0 | 0 | 0 | 11 | 0 | 0 | 0 | 0 | 4 | 0 |  |  |  |  |  |  |  | 
18 | COc1ccc(C2=C(Nc3cccc(C(=O)O)c3)C(=O)NC2=O)cc1 [SB-390765] | 5 | 6 | 11 | 13 | 4 | 16 | 0 | 12 | 25 | 0 |  |  |  |  |  |  |  | 
